Screen size: about 310,000 compounds; about 2,200 (0.71%) showed an effect of 50% or more. Effects have a minus sign here. This excerpt belongs to a sample that is enriched for strong results.
The compounds below were run against human ether-à-go-go-related gene (hERG) potassium channel (human, UniProt Q12809) (assay: primary screen, population patch clamp on CHO cells stably expressing hERG; higher = less effect of the substance).
Chain of human ether-à-go-go-related gene (hERG) potassium channel (Q12809 whole entry, looked up): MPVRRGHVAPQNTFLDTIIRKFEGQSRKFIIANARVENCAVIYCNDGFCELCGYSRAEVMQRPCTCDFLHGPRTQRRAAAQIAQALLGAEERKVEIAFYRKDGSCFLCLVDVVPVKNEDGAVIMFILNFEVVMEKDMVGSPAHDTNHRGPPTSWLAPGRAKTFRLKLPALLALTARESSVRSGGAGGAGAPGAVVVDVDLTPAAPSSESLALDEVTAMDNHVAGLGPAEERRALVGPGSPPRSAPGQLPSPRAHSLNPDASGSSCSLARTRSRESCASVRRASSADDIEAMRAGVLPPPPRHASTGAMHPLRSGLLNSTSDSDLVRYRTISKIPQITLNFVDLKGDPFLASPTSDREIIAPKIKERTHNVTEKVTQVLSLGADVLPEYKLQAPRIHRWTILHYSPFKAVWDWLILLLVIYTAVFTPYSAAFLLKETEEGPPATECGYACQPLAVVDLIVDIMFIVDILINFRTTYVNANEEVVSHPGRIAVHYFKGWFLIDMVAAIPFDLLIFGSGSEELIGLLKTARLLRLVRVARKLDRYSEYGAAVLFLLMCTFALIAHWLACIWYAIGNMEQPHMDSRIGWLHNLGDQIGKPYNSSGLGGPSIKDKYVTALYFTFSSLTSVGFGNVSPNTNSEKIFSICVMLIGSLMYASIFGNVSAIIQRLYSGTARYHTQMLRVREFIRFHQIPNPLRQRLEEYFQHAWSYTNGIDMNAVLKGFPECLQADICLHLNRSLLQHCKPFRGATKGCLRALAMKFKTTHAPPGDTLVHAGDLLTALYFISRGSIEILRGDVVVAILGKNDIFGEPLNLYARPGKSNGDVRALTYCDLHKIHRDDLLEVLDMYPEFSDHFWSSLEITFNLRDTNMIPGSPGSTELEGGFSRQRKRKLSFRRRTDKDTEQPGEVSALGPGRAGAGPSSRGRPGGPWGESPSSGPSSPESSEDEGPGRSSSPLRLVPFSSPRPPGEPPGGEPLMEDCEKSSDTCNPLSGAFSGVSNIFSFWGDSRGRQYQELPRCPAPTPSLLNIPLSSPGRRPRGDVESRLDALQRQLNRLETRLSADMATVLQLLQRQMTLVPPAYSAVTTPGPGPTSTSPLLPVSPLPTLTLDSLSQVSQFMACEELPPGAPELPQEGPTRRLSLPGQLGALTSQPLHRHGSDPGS

| SMILES | hERG current change (%, negative = inhibition) at 1uM |
| --- | --- |
| CCCn1c(=O)c(C(=O)Nc2ccccc2C(=O)OCC)c(O)c2ccccc21 | 16.2% |
| Cc1cc(O)c(C(=O)/C=C/c2ccccc2O)c(=O)o1 | 8.29% |
| COC(=O)c1c(NC(=O)c2cccs2)sc2c1CCC(C)C2 (stereo not drawn) | 9.97% |
| O=C(Nc1c(-c2ccc(F)cc2)nc2ccccn12)c1ccc(F)cc1 | -4.64% |
| Cc1cccc(OCC(=O)Nc2ccc3c(c2)nc(CCN2CCC(C)CC2)n3C)c1 | -47.9% |
| Cc1ccc(S(=O)(=O)N2CCN(c3nc(CN4CCCC4)nc4sc(C)c(C)c34)CC2)cc1 | -48.8% |
| CCCCn1nnc(NC(=O)C(c2ccccc2)c2ccccc2)n1 | 11.2% |
| O=C(c1cc([N+](=O)[O-])ccc1Cl)N1CCN(c2ccc(F)cc2)CC1 | 0.85% |
| CCCCCCCCC[n+]1cccc2c3ccccc3ccc21.[Br-] | -91.7% |
| O=C(NCCS(=O)(=O)N1CCN(c2ccccc2)CC1)C1CC(=O)N(c2ccccc2)C1 (stereo not drawn) | 18% |
| COc1ccc(Cn2c(-c3ccccc3)nc3c(c(=O)c4ccccc4n3C)c2=O)cc1 | -7.94% |
| Clc1nc(CN2CCCCC2)nc2sc3c(c12)CCCC3 | 7.88% |
| O=C(O)C(=O)O.O=C(c1ccc([N+](=O)[O-])cc1)N1CCN(Cc2ccccc2[N+](=O)[O-])CC1 | -70.1% |
| CC1CCC(C(C)C)C(OC(=O)Cn2c(-c3ccc(Br)cc3)[n+](C)c3ccccc32)C1.[Cl-] (stereo not drawn) | -60.7% |
| CCOC(=O)C1CCN(c2c(N3CCN(Cc4ccccc4)CC3)c(=O)c2=O)CC1 | -66.6% |
| CCN(CC)CCN(Cc1cc2ccc(C)cc2[nH]c1=O)C(=O)Nc1ccc(Cl)cc1 | -78.4% |
| CC(=O)c1cccc(CN2CCCCC2C(=O)Nc2ccc(Oc3ccccc3)nc2)c1 (stereo not drawn) | 0.714% |
| Fc1ccc(-c2n[nH]c(=S)c3ccccc23)cc1 | 9.98% |
| CCc1ccc(NC(=O)Nc2cccs2)cc1 | 21.2% |
| COc1cc(CCC(=O)N2CCN(c3ccc([N+](=O)[O-])cc3)CC2)cc(OC)c1OC | -83.6% |
| COc1ccc(OCC(=O)N/N=C(\C)CC(=O)Nc2ccc(OC)cc2[N+](=O)[O-])cc1 | -61.8% |
| c1ccc(Cn2c3ccccc3c3nnc(SCCN4CCCCC4)nc32)cc1 | -6.31% |
| CCN(CC)CCNS(=O)(=O)c1ccc2[nH]cc(C(=O)O)c(=O)c2c1 | 10.9% |
| COc1ccc(C(=O)N2CCN(C3CCCCC3)CC2)cc1OC.O=C(O)C(=O)O | -74.2% |

| SMILES | hERG current change (%, negative = inhibition) at 1uM |
| --- | --- |
| CCCCN(C)C(=O)C1CCN(Cc2cccc(OCc3ccccc3)c2)CC1.O=C(O)C(=O)O | -35.6% |
| Nc1nnc(C(F)(F)F)s1 | 4.92% |
| CCOC(=O)c1nn(-c2ccc(F)cc2)c(=O)cc1OCC(=O)Nc1ccc(OCC)cc1 | 10.8% |
| O=c1cc(-c2ccccc2F)oc2ccccc12 | 2.56% |
| COc1cc(S(=O)(=O)N2CCOCC2)ccc1NC(=O)c1cc2c(s1)CCC2 | 3.78% |
| CCOc1ccc(NC(=O)CCC(=O)c2ccc(OC)cc2)cc1 | 16.1% |
| O=C(Nc1cc(=O)[nH]c2ncnn12)c1ccc(Cl)cc1Cl | -2.66% |
| O=C(/C=C/c1cccc(F)c1)Nc1cc(S(=O)(=O)N2CCOCC2)ccc1N1CCCC1 | 0.626% |
| O=C(Nc1ccc(F)cc1)C1CCN(C(=O)c2ccc([N+](=O)[O-])cc2)CC1 | 11.5% |
| Cc1nc(-c2cnn(-c3ccccc3)c2)c2cc(C)oc2n1 | 10.3% |
| CCN(CC(=O)NCc1ccc(Cl)cc1)C(=O)/C=C/c1cc(OC)c(OC)c(OC)c1 | 11.2% |
| Cn1c(CN2CCCCC2)nc2cc(NS(=O)(=O)c3ccc(Cl)cc3)ccc21 | -9.75% |
| CCc1ccc(/C=C(/C#N)C(N)=S)s1 | 15% |
| OC(COc1ccc(F)cc1Cl)CN1CCc2ccccc2C1 (stereo not drawn) | -10.6% |
| COc1ccc(C2CC(=O)C(C=NCCN3CCN(C(C)=O)CC3)=C(O)C2)cc1 (stereo not drawn) | 0.835% |
| C=CCN(CC=C)CCOc1ccc(C)cc1[N+](=O)[O-].O=C(O)C(=O)O | -62.5% |
| O=c1cccccc1NN=C1CCCCCC1 | 14.1% |
| O=C(c1cccs1)N1CCCC(N2CCN(c3ccc(F)cc3)CC2)C1 (stereo not drawn) | -52.1% |
| O=C(C1CCCN(S(=O)(=O)c2ccccc2)C1)N1CCN(c2ccccc2)CC1 (stereo not drawn) | -12.7% |
| COc1ccc(CC(=O)N2CCN(S(=O)(=O)c3cc(Cl)ccc3Cl)CC2)cc1 | 14% |
| N#Cc1cccc(Nc2c3c(nc4ccccc24)CCC3)c1 | -18% |
| COc1ccc2[nH]c3c(NCCN(C(C)C)C(C)C)ncnc3c2c1 | -71.9% |
| Cc1cc(Br)ccc1NC(=O)CN1C(=O)C2CC=CCC2C1=O (stereo not drawn) | 2.16% |
| Cc1ccc2cc(C#N)c(N3CCN(C(=O)c4cccs4)CC3)nc2c1 | -1% |

| SMILES | hERG current change (%, negative = inhibition) at 1uM |
| --- | --- |
| CCOC(=O)C1=C(C)OC(N)=C(C#N)C1c1ccc(C)o1 (stereo not drawn) | 7.95% |
| COc1ccc(NC(=O)CCCn2cc([N+](=O)[O-])cn2)cc1 | 1.91% |
| O=C(Cc1c(F)c(F)c(F)c(F)c1F)Nc1nc(-c2ccccc2)cs1 | 9.84% |
| O=C(NC1(C(F)(F)F)NC(=O)N(Cc2cccnc2)C1=O)c1ccncc1 (stereo not drawn) | 18.1% |
| Cc1cc(OCCN2CCCC2)ccc1[N+](=O)[O-].O=C(O)C(=O)O | 7.94% |
| CCOCCCN(C)C1CCN(C(=O)c2oc3ccccc3c2NC(=O)c2ccc(F)cc2)CC1 | -85.6% |
| Cc1ccc(C(=O)N/C(=C\c2ccco2)C(=O)NCCCn2ccnc2)cc1C | -15.7% |
| Br.O=[N+]([O-])c1ccc(CSC2=NCCN2)cc1 | 8.87% |
| CN(C)S(=O)(=O)N1CCN(c2ccnc3cc(Cl)ccc23)CC1 | -65.6% |
| c1cnc2ccc(C(c3nnnn3C3CCCCC3)N3CCCCC3)cc2c1 (stereo not drawn) | 1.89% |
| Cc1ccc2oc(=O)c3cnn(CC(=O)N4CCCc5ccccc54)c3c2c1 | 4.39% |
| COc1cc(/C=C/C(=O)OCC(=O)N2CCCc3ccccc32)ccc1OCC#N | 14.6% |
| O=C(c1ccc(F)cc1)N1CCN(C(=O)c2ccc([N+](=O)[O-])cc2)CC1 | -13.7% |
| CCOC(=O)c1cc2c(=O)n3ccccc3nc2n(Cc2ccccc2)c1=N | -68.9% |
| COc1ccc(F)c(CN2CCCC(CO)(Cc3cccc(Cl)c3)C2)c1 (stereo not drawn) | 11.8% |
| c1ccc(CCCN2CCOCC2)cc1 | 22.1% |
| C/C(Cn1nc([N+](=O)[O-])cc1C)=N\NC(=O)COc1c(Cl)cc(Cl)cc1Cl | -23.8% |
| CC(C)n1c(O)c(N=Nc2ccc(Cl)nn2)c2ccccc21 | 10.7% |
| CCn1c(=O)c(C(=O)CN(C)Cc2cccc(OC)c2OC)c(N)n(Cc2ccccc2)c1=O | -18.3% |
| COCCN1C(=O)N[C@H](c2cccc(C(F)(F)F)c2)C(C(=O)OC)=C1C | 5.44% |
| O=C(CN1CCN(C(=O)c2cccs2)CC1)Nc1ccc(Br)cc1 | -68.2% |
| CCN(CC)Cc1c(O)ccc2occ(C(=O)c3ccccc3)c12 | -57.3% |
| COc1cccc(C(=O)NC2CC3CCC(C2)N3Cc2ccccc2)c1 (stereo not drawn) | -2.53% |
| O=C(N/C(=C\c1cccs1)C(=O)N1CCOCC1)c1cccs1 | 6.69% |

| SMILES | hERG current change (%, negative = inhibition) at 1uM |
| --- | --- |
| Cc1nc(NCCN2CCOCC2)c2oc3ccccc3c2n1.Cl | -8.71% |
| Cn1c(NC(=O)c2cc(-c3ccc4c(c3)OCO4)nc3ccccc23)cc(=O)n(C)c1=O | 2.87% |
| Cc1ccc(OCC(=O)Nc2ccc3c(c2)nc(CCN2CCCCC2)n3C)cc1 | -60% |
| O=C(N/N=C/c1ccsc1)c1ccccn1 | 16.7% |
| O=C(/C=C/c1cccc([N+](=O)[O-])c1)OC1CCCCC1=O (stereo not drawn) | 9.96% |
| C=CCNC(=O)CN1CCC(n2nnc3cc(C(F)(F)F)ccc32)CC1 | -0.772% |
| O=C(Nc1ccccc1N1CCN(C(=O)c2ccc(Cl)cc2)CC1)c1cccnc1 | -77% |
| CCN(CC)S(=O)(=O)c1ccc(N2CCOCC2)c(NS(=O)(=O)c2cc(C(C)(C)C)ccc2C)c1 | 6.68% |
| O=C1NC(=O)C(CCc2ccncc2)(CCc2ccncc2)C(=O)N1Cc1ccccc1 | -43.4% |
| O=C(CN(C(=O)c1csnn1)c1ccc2c(c1)OCCO2)NCc1ccc(F)cc1 | -1.13% |
| Cc1ccc(S(=O)(=O)N2CCOC23CCN(C(=O)C(=O)NCCC(C)C)CC3)cc1 | 4.48% |
| COc1ccc(NC(=S)N(CCCN2CCC(C)CC2)Cc2cccs2)cc1 | -47.5% |
| Cc1ccc(NC(=O)CSc2ccc3nnc(-c4ccccn4)n3n2)cc1 | 5.84% |
| Cl.Nc1ccc(-c2nc3c(ccc4ccccc43)[nH]2)cc1 | 16.3% |
| CC(C)C(OC(=O)c1cccs1)C(=O)NCc1ccco1 (stereo not drawn) | 12.2% |
| CC(=O)N(C(C)=O)S(=O)(=O)c1ccc(N=NN2CCCCC2)cc1 | 11.6% |
| CCOC(=O)CSc1ncnc2c(C(=O)OCC)c3n(c12)CCC3 | -10.4% |
| COC(=O)c1ccccc1NC(=S)NC(=O)c1ccc(C)cc1 | 9.88% |
| C=CCNC(=O)c1ccccc1NC(=O)C1CCN(S(=O)(=O)c2ccc(SC)cc2)CC1 | -56.8% |
| NC(=O)c1ncn([C@@H]2O[C@H](CO)[C@@H](O)[C@H]2O)n1 | 25.8% |
| CN(C)CCNc1nc2sc3c(c2c(=O)n1-c1ccc(F)cc1)CCCCC3 | 6.73% |
| Cc1c(NC(=O)/C(C#N)=C/c2ccccc2)c(=O)n(-c2ccccc2)n1C | 8.78% |
| COc1ccc(C(=O)C2CCCN(Cc3nc4ccccc4nc3C)C2)cc1OC (stereo not drawn) | -83.3% |
| CCOc1ccc(CN2CCN(Cc3ccon3)CC2CCO)cc1 (stereo not drawn) | -33.5% |

Reference: paper PMC4336329 (PLoS ONE, 2015)
